# From the supplement of paper PMC11634586
# Where a name gives a salt, the structure may show the parent alone.
# System: NCI-H1688
# Test: inhibition of cell viability relative to untreated control (fraction); higher = stronger growth inhibition, active = 0.5 or more
# Conditions: 30 µM; 24 h
# In short: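 After seeding at 3 × 10^3 cells/well in 96-well plates and a 24 h wait, NCI-H1688 small cell lung cancer cells received a natural compound library (TargetMol) at 30 µM for 24 h, kept at 37°C with 5% CO2. Triplicate readings of Cell Counting Kit-8 absorbance at 450 nm measured viability. Each value is the inhibition of cell viability as a fraction, derived from viability normalised to untreated cells.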
row,SMILES,inhibition of cell viability
1,NC(=O)CCC(N)C(=O)O (racemic) [DL-Glutamine],-0.221 (inactive)
2,OC[C@H]1O[C@@H](O[C@@H]2[C@@H](CO)OC(O)(CO)[C@H]2O)[C@H](O)[C@@H](O)[C@H]1O (mixture of isomers) [Lactulose],0.135 (inactive)
3,CC1OC(OC2C(OC3CCC4(C)C(CCC5(C)C4CC=C4C6CC(C)(C)CCC6(C(=O)OC6OC(COC7OC(CO)C(O)C(O)C7O)C(O)C(O)C6O)CCC45C)C3(C)CO)OCC(O)C2O)C(O)C(O)C1O (configuration not stated) [Dipsacoside B],0.235 (inactive)
4,OC[C@H]1O[C@@H](Oc2cc(O)cc(/C=C/c3ccc(O)cc3)c2)[C@H](O)[C@@H](O)[C@@H]1O [Piceid],0.175 (inactive)
5,COc1ccc(-c2coc3cc(O)ccc3c2=O)cc1 [Formononetin],0.0427 (inactive)
6,CC1(C)CCC[C@](C)([C@H]2CC[C@]3(C)[C@@H]2[C@H](O)C[C@@H]2[C@@]4(C)CC[C@H](O)C(C)(C)[C@@H]4[C@H](O)C[C@]23C)O1 [Panaxtriol],-0.0145 (inactive)
7,C=C[C@H]1CN2CC[C@H]1C[C@@H]2[C@@H](O)c1ccnc2ccc(OC)cc12 [Quinidine hydrochloride],-0.217 (inactive)
8,CC1=C(/C=C/C(C)=C/C=C/C(C)=C/C=C/C=C(C)/C=C/C=C(C)/C=C/C2=C(C)CCCC2(C)C)C(C)(C)CCC1 [Beta-Carotene],0.426 (inactive)
9,COc1ccc2cc1Oc1ccc(cc1)C[C@H]1c3cc(c(OC)cc3CCN1C)Oc1c(O)c(OC)cc3c1[C@H](C2)N(C)CC3 [Fangchinoline],0.969 (active)
10,COc1cc(C2Oc3cc([C@H]4Oc5cc(O)cc(O)c5C(=O)[C@@H]4O)ccc3OC2CO)ccc1O (some centres not stated) [Silibinin],0.0271 (inactive)
11,COc1cc(C=O)ccc1O [Vanillin],0.219 (inactive)
12,CC(=O)c1ccc(O)c(C(=O)O)c1 [5-Acetylsalicylic acid],0.0598 (inactive)
13,COc1cc(CCC(=O)O)ccc1O [Hydroferulic acid],0.0171 (inactive)
14,CC1(C)CCC[C@]2(C)[C@H]3CC(=O)O[C@]3(C)CC[C@@H]12 [Sclareolide],0.206 (inactive)
15,COc1ccc([C@@H]2CC(=O)c3c(O)cc(O)cc3O2)cc1O [Hesperetin],-0.0748 (inactive)
16,CO[C@H]1C[C@@H]2CC[C@@H](C)[C@@](O)(O2)C(=O)C(=O)N2CCCC[C@H]2C(=O)O[C@H]([C@H](C)C[C@@H]2CC[C@@H](O)[C@H](OC)C2)CC(=O)[C@H](C)/C=C(\C)[C@@H](O)[C@@H](OC)C(=O)[C@H](C)C[C@H](C)/C=C/C=C/C=C/1C [Rapamycin (Sirolimus)],0.76 (active)
17,Cc1[nH]ccc2c1[nH]c1cc(=O)ccc12 [Harmol],0.664 (active)
18,COc1cc(C(C)=O)ccc1O [Acetovanillone],0.213 (inactive)
19,C[C@H](CCC(=O)O)[C@H]1CC[C@H]2[C@@H]3CC[C@@H]4C[C@H](O)CC[C@]4(C)[C@H]3CC[C@]12C [Lithocholic acid],-0.0194 (inactive)

row,SMILES,inhibition of cell viability
1,O=C1O[C@H]([C@@H](O)CO)C(O)=C1O [L(+)-Ascorbic acid],0.195 (inactive)
2,C[C@H](CCC(=O)NCCS(=O)(=O)O)[C@H]1CC[C@H]2[C@@H]3[C@@H](O)C[C@@H]4C[C@H](O)CC[C@]4(C)[C@H]3CC[C@]12C [Tauroursodeoxycholic Acid],0.00688 (inactive)
3,OC[C@H]1OC(O)[C@@H](O)[C@@H](O)[C@@H]1O (some centres not stated) [Mannose],0.0629 (inactive)
4,C[N+](C)(C)CC(=O)O [Betaine],0.299 (inactive)
5,CC1(C)CC[C@]2(C(=O)O)CC[C@]3(C)C(=CC[C@@H]4[C@@]5(C)CC[C@H](O)C(C)(C)[C@@H]5CC[C@]43C)[C@@H]2C1 [Oleanolic Acid],0.0195 (inactive)
6,Oc1cc(O)c2c(c1)O[C@H](c1ccc(O)c(O)c1)[C@@H](O)C2 [(+)-Catechin Hydrate],0.159 (inactive)
7,Cc1ccc(C(C)C)cc2c(C)ccc1-2 [Guaiazulene],0.0813 (inactive)
8,CC12CCC(CC1)C(C)(C)O2 [Eucalyptol],-0.192 (inactive)
9,C=CCS[S+]([O-])CC=C (configuration not stated) [Allicin],-0.267 (inactive)
10,N[C@@H](Cc1c[nH]c2ccccc12)C(=O)O [L-Tryptophan],-0.199 (inactive)
11,C[C@H](CCC(=O)O)[C@H]1CC[C@H]2[C@@H]3C(=O)C[C@@H]4CC(=O)CC[C@]4(C)[C@H]3CC(=O)[C@]12C [Dehydrocholic acid],-0.142 (inactive)
12,CC[C@]1(O)C[C@@H]2CN(CCc3c([nH]c4ccccc34)[C@@](C(=O)OC)(c3cc4c(cc3OC)N(C)[C@H]3[C@@](O)(C(=O)OC)[C@H](OC(C)=O)[C@]5(CC)C=CCN6CC[C@]43[C@@H]65)C2)C1 [Vinblastine sulfate],0.764 (active)
13,CN(C)[C@@H]1C(O)=C(C(N)=O)C(=O)[C@@]2(O)C(O)=C3C(=O)c4c(O)cccc4[C@@](C)(O)[C@H]3C[C@@H]12 [Tetracycline hydrochloride],0.293 (inactive)
14,C=C1C(=O)O[C@@H]2C[C@@]3(C)CCCC(=C)[C@@H]3C[C@H]12 [Isoalantolactone],0.867 (active)
15,Oc1cc(O)c2c(c1)OC(c1ccc(O)c(O)c1)C(OC1(c3ccc(O)c(O)c3)Oc3cc(O)cc(O)c3C(O)C1O)C2 (configuration not stated) [Proanthocyanidins],-0.126 (inactive)
16,"COc1cc(O)cc(OC)c1OC [3,4,5-Trimethoxyphenol]",0.0652 (inactive)
17,CC(C)CCC[C@@H](C)[C@H]1CC[C@H]2[C@@H]3CC[C@H]4CC(=O)CC[C@]4(C)[C@H]3CC[C@]12C [5alpha-Cholestan-3-one],-0.0937 (inactive)
18,COC(=O)C1=CO[C@@H](O[C@@H]2O[C@H](CO)[C@@H](O)[C@H](O)[C@H]2O)[C@@H]2[C@@H](C)[C@@H](O)C[C@H]12 [Loganin],0.0696 (inactive)
